For experiment [1], the target named is T1, Aspartate--tRNA(Asp/Asn) ligase (Mycobacterium tuberculosis (strain ATCC 25618 / H37Rv)) (UniProt P9WFW3). Note: in the data most compounds retested in dose-response had high values.
T1 sequence (whole entry): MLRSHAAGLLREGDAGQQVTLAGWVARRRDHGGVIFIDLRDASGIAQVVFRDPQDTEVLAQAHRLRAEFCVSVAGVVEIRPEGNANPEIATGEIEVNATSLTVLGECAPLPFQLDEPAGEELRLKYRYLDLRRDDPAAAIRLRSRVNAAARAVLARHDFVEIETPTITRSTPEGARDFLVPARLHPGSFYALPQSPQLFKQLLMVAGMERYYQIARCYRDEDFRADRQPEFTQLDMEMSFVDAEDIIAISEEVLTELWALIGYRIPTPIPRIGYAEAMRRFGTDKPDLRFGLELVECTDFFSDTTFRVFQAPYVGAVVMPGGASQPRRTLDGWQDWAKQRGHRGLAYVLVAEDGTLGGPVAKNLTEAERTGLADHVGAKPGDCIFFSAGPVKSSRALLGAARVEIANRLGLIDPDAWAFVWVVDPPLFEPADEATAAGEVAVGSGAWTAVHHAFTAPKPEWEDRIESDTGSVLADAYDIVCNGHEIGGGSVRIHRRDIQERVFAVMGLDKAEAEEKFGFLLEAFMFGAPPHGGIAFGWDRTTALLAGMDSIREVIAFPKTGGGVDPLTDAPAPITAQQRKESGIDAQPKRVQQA
The experiment is described as follows: Assay for Asp RNA synthetase-1 from Mycobacterium tuberculosis. The note with it: 30 µM. It counts as functional. More on the design: scale not given: direction of the effect not stated beside the values.

Experiment [2] deals with Shiga toxin 2 (Escherichia coli O157:H7) (UniProt P09385+P09386). The experiment is described as follows: E. coli 0.157:H7 Shiga Toxin SOP - stx2 screening assay. It counts as functional. More on the design: scale not given: direction of the effect not stated beside the values. The note with it: 30 µM.

For the compound `CNC(=O)CC1CC2(CCN(Cc3nccs3)CC2)c2ccccc21` (stereo unspecified), the results for the Percent Effect in experiment [1] and in experiment [2] were -1.76% and -4.71%, respectively.

For the compound `CCCc1cc(C(=O)N2CCCC2c2cccnc2)[nH]n1` (stereo unspecified), the values for the Percent Effect in experiment [1] and in experiment [2] were 3.74% and 11.1%, respectively.

Consider `Cc1cccc(N2CCN(CCCNC(=O)c3nccn3C)CC2)c1`, for which the values for the Percent Effect in experiment [1] and in experiment [2] were -3.22% and -11.1%, respectively.

In the case of `c1ccc(Oc2cc(CNCC3CNc4ccnn4C3)ccn2)cc1` (stereo unspecified), the values for the Percent Effect in experiment [1] and in experiment [2] were -8.46% and -36.5%, respectively.

As for `CC(=O)N(Cc1noc(C)n1)C1CCN(Cc2ccncc2Cl)C1` (stereo unspecified), the Percent Effect was 1.27% in experiment [1] and -3.88% in experiment [2].

As for `O=C(C1CCOCC1)N1CCO[C@H]2[C@@H](OCc3ccncc3)CC[C@@H]21`, the values for the Percent Effect in experiment [1] and in experiment [2] were -4.8% and 22.7%, respectively.

Regarding `CN1CCN(C[C@@H]2CN(C(=O)c3ccccc3C#N)C[C@@H]2CO)CC1`, the values for the Percent Effect in experiment [1] and in experiment [2] were -1.09% and -8.04%, respectively.

`Cc1nn(C)c(Cl)c1C1CCCN1CC(=O)NCc1ccccn1` (stereo unspecified): the Percent Effect is -2.78% in experiment [1] and -10.8% in experiment [2].

Take `Cc1cc(C)n(-c2ccc(CNCc3ccc(OC(C)C)cc3)cn2)n1`: the Percent Effect in experiment [1] was -4.39%; in experiment [2] it was 29.5%.

Turning to `O=c1[nH]c2c(c(=O)n1C1CCCCC1)CCC2Nc1ccccc1` (stereo unspecified), the Percent Effect in experiment [1] stood at 3.05%; in experiment [2], 1.28%.

Regarding `CCNC(=O)[C@@H]1C[C@H](NC(=O)c2cncnc2C)CN1CCCSC`, the Percent Effect in experiment [1] was -2.78%; in experiment [2], -8.54%.

Turning to `Cc1cc(C(=O)N2CCCC(c3noc(C)n3)C2)[nH]n1` (stereo unspecified), the Percent Effect in experiment [1] is -4.2%; in experiment [2] it was -22.4%.

Turning to `CN1CCN(c2ncnc3c2c(C(=O)NC2CC2)c2ccccn23)CC1`, the Percent Effect in experiment [1] is 5.32%; in experiment [2], -14.4%.

Take `COC[C@@]12CC[C@@H](N3CCOCC3)C[C@H]1CCN(c1ncccn1)C2`: the Percent Effect was -4.45% in experiment [1] and 17.6% in experiment [2].

Take `CC(C)CNC(=O)CN1C=Nc2ccccc2S1(=O)=O`: the Percent Effect is 5.2% in experiment [1] and 32.2% in experiment [2].

In the case of `CC(C)Cc1noc(CN2CCOC(Cn3cncn3)C2)n1` (stereo unspecified), the Percent Effect came out at 1.02% in experiment [1] and 16.9% in experiment [2].

Turning to `Cc1nn(C)cc1-c1cc(C(F)(F)F)c2c(C)nn(CC(=O)O)c2n1`, the Percent Effect in experiment [1] was 4.84%; in experiment [2] it was 34.1%.

For `N#Cc1ncn(CC(=O)Nc2cc(Cl)ccc2F)n1`, the figures for the Percent Effect in experiment [1] and in experiment [2] were 9.55% and -46.7%, respectively.

As to `CCc1nc(C2CCCN2Cc2nnc(Cc3ccccc3)o2)no1` (stereo unspecified), the Percent Effect is -0.231% in experiment [1] and 6.08% in experiment [2].

Take `CCOc1cc(C(=O)N2CCCC(n3cncn3)C2)ccc1C` (stereo unspecified): the Percent Effect amounted to 1.17% in experiment [1] and 17.5% in experiment [2].

As to `Cc1oc(-c2nc(C#N)c(N(C)C)o2)cc1S(=O)(=O)N1CCCC1`, the Percent Effect in experiment [1] was 0.145%; in experiment [2] it was -18.1%.

With `O=C(c1ccoc1)N1CC[C@@H]2O[C@H](COCc3ccccn3)CC[C@@H]21`, the Percent Effect is 1.36% in experiment [1] and -5.78% in experiment [2].

Take `CCC(C)N(C)CCNC(=O)NCc1cccc(-n2cncn2)c1` (stereo unspecified): the results for the Percent Effect in experiment [1] and in experiment [2] were -1.54% and -5.27%, respectively.

As for `COc1cccc(N2CCN(Cc3ncc[nH]3)CC2=O)c1`, the Percent Effect in experiment [1] is 0.446%; in experiment [2] it was -4.16%.

With `NS(=O)(=O)CCNC(=O)c1nnn(-c2ccc(F)cc2)c1C1CC1`, the Percent Effect in experiment [1] was -3.36%; in experiment [2], -8.62%.

With `NC(=O)NC(=O)CCN1CCCN(c2nccs2)CC1`, the Percent Effect in experiment [1] is 1.54%; in experiment [2], -33.2%.

As for `COc1cccc(OCc2cc(C(=O)NC[C@H]3CCCN3)n[nH]2)c1`, the Percent Effect in experiment [1] was 1%; in experiment [2], -1.49%.

Take `Cc1cc(C)c(CNC(=O)NCC2CCCN2C)c(=O)[nH]1` (stereo unspecified): the Percent Effect in experiment [1] is -1.7%; in experiment [2], 26.6%.

As to `Cn1nc(C(=O)NCc2ccccn2)c2c1CCS(=O)(=O)C2`, the Percent Effect in experiment [1] was -0.726%; in experiment [2], -22.4%.

Consider `CN(Cc1ccsc1)C(=O)c1cccc(S(=O)(=O)NC(C)(C)C)c1`, for which the Percent Effect in experiment [1] was -1.73%; in experiment [2], -33.3%.

As to `CCNC(c1cccnc1)c1cc(C)cc(C)c1` (stereo unspecified), the values for the Percent Effect in experiment [1] and in experiment [2] were -2.55% and -3.23%, respectively.

For the compound `Cc1ccc(NC(=O)C(C)N2CCCN(c3nccs3)CC2)c(C)c1` (stereo unspecified), the Percent Effect in experiment [1] is -4.7%; in experiment [2], -49.5%.

Take `O=C(NCCOc1ncc(Cl)cc1Cl)c1ccncc1`: the Percent Effect is 5.64% in experiment [1] and -19.5% in experiment [2].

For the compound `CC(NCc1ccc(Cl)o1)c1nnc2n1CCCC2` (stereo unspecified), the Percent Effect is -3.67% in experiment [1] and -31% in experiment [2].

With `CN(C)C(=O)[C@H]1C[C@@H]2CCN(C3CCOCC3)C[C@H]2O1`, the Percent Effect in experiment [1] was -3.87%; in experiment [2] it was -13.4%.

For the compound `O=C(NCc1nnc2n1CCCC2)N(Cc1ccccc1F)C1CC1`, the Percent Effect in experiment [1] is -1.44%; in experiment [2], 7.01%.

As for `Nc1nccc(N2CCCC(CO)(CCOc3ccccc3)C2)n1` (stereo unspecified), the Percent Effect in experiment [1] is 9.3%; in experiment [2], -17.8%.

For `Cc1cc(C)c(CNC(=O)NCC(c2ccccc2)N(C)C)c(=O)[nH]1` (stereo unspecified), the Percent Effect in experiment [1] was determined as 4.47%; in experiment [2], 23.9%.

On to `c1ccc2oc(CCCN3CCOC(Cn4cccn4)C3)nc2c1` (stereo unspecified), for which the results for the Percent Effect in experiment [1] and in experiment [2] were 0.605% and -3.52%, respectively.

Consider `Cc1ccc(C)c(NC(=O)c2n[nH]c(-n3cnnc3)n2)c1`, for which the figures for the Percent Effect in experiment [1] and in experiment [2] were -4.33% and -11.6%, respectively.

`CNC(=O)[C@H]1C[C@@H]2CN(C(=O)c3ccco3)C[C@@H]2N1S(C)(=O)=O`: the values for the Percent Effect in experiment [1] and in experiment [2] were -2.01% and -24.9%, respectively.

As for `NC(=O)c1ccc(N2CCCCC2)c(NC(=O)c2cncc(Br)c2)c1`, the Percent Effect in experiment [1] was 13.7%; in experiment [2] it was -52.6%.

As for `O=C(NCCCO)Nc1cccc(Cl)c1F`, the Percent Effect in experiment [1] is 1.48%; in experiment [2], -9.57%.

The record behind these values is ChEMBL document CHEMBL3988442, “University of Dundee, Small-Polar-MMV Screening Library” (2021).
